From PubChem
FEN1 inh: qHTS Assay for the Inhibitors of Human Flap endonuclease 1 (FEN1); Recombinant FEN1 flap cleavage, fluorescence, 15 min; P39748; Potency, µM (doses to about 114 µM), actives largely listed as inhibitors; 390,000 compounds, 0.35% hits; note: nearly all actives have a fitted effect of over 65% in size
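Read-out was taken twice, immediately and after 15 min, following addition of 50 nM substrate to 10 nM FEN1 that had sat with test compound for 15 min at room temperature. Curves came from a four-parameter Hill model.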
Pol iota inh: qHTS for Inhibitors of Polymerase Iota; Pol iota fluorescent replication assay, 10 min; Potency, µM (top dose mostly 115 µM), most hits filed as inhibitors; 390,000 compounds, 1% hits
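Pol iota at 10 nM preincubated 15 min with compounds at room temperature; reaction started with fluorescent substrate, 50 nM final. Fluorescence read kinetically at 0 and 10 min; buffer-only wells as negative control.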
Pol eta inh: qHTS for Inhibitors of Polymerase Eta; Potency, µM (highest dose often 114 µM), actives largely listed as inhibitors; 390,000 compounds, 1.2% hits; recombinant Pol eta, fluorescent DNA replication assay
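Pol eta at 10 nM preincubated with compounds 15 min at room temperature; reaction started with fluorescent substrate (50 nM final) and read kinetically at 0 and 10 min.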
POLK inh: qHTS for Inhibitors of Polymerase Kappa; DNA polymerase kappa (Homo sapiens), Q9UBT6; purified Pol kappa, fluorescent DNA synthesis assay, 10 min; Potency, µM (series often up to 107 µM), usual class: inhibitors; 400,000 compounds, 0.53% hits; AID 588579, 2011
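Kinetic fluorescence readout at 0 and 10 min followed reaction start with substrate at 50 nM final. Beforehand, enzyme (10 nM Pol kappa) stood 15 min with compound at room temperature; buffer-only wells were negative controls.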
WRN helicase inh: qHTS for Inhibitors of WRN Helicase. WRN helicase unwinding, fluorescent forked duplex, kinetic. Potency, µM (top dose mostly 114 µM), actives largely listed as inhibitors. AID 651768, 2012. Bifunctional 3'-5' exonuclease/ATP-dependent helicase WRN (Homo sapiens), Q14191. 360,000 compounds, 0.46% hits; note: nearly all actives have a fitted effect of over 55% in size
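Primary qHTS, 1536-well format. 20 nM WRN + compound, 15 min RT; start with 100 nM forked fluorophore/quencher duplex, 2 mM ATP (final); kinetic read ex 525/em 598 nm.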
POLB inh: qHTS Assay for Inhibitors of DNA Polymerase Beta; P06746; Pol beta primer extension/strand displacement, fluorescence kinetic; Potency, µM (titrated, usually from 114 µM), hits mostly inhibitors; 340,000 compounds, 1.3% hits
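Preincubation: enzyme (10 nM) with compound, 15 min, RT. Reaction: substrate added to 50 nM final. Reads: 0 and 10 min. Analysis: normalized, Hill fit.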
Of the large screens only hits and unclear results are named; the others gave an inactive call. In the library only some 2.4% were active in any assay of this set; here they are far more common. Calls come from the whole dose curve; as a rule, active = well fitted curve in the direction sought with a large enough effect; inconclusive = small, poorly fitted or top-dose-only effect, or another doubt; inactive = no such curve, though single readings can be large; an effect the other way counts as inactive or inconclusive.

CC(=O)N1c2ccc(S(=O)(=O)N3CCC(C(=O)Nc4cccc(Cl)c4C)CC3)cc2CC1C (stereo unspecified)	Pol eta inh inconclusive, POLB inh inconclusive (no result: WRN helicase inh)
CC1=C(c2ccc(F)cc2)S(=O)(=O)N=C1N1CCC(C(=O)NCCc2ccco2)CC1	POLB inh 25.1µM (no result: Pol eta inh, WRN helicase inh)
O=C(O)CCN1C(=O)/C(=C\c2ccc(-c3nc4ccccc4s3)o2)SC1=S	Pol eta inh 2.5µM, WRN helicase inh inconclusive, POLB inh inconclusive
COc1ccc(S(=O)(=O)NCCC(=O)NC2CCCCC2C)cc1[N+](=O)[O-] (stereo unspecified)	Pol iota inh 50µM (no result: POLB inh)
Cc1cc(C)cc(Nc2cc(=O)n(C3CCCCC3)c(=O)[nH]2)c1	Pol eta inh inconclusive, POLB inh 45µM
CCCOc1ccc(C(C)=O)cc1CSCCC#N	none
Cc1ccc(C)c(N(C)C(=O)c2cn(C)c(=O)c3ccccc23)c1	none (no result: WRN helicase inh)
CC(C)Cn1c(/C=C/c2ccco2)nc2ccccc21	POLB inh 28µM
CCc1ccc(N2CSC3=C(C#N)C(c4cccs4)CC(=O)N3C2)cc1 (stereo unspecified)	Pol iota inh 11.2µM, Pol eta inh inconclusive, POLK inh 79.4µM, POLB inh inconclusive
O=C(O)c1cc(-c2ccc(/C=N/N3C(=O)C4C5C=CC(CC5)C4C3=O)o2)ccc1Cl (stereo unspecified)	Pol eta inh 50µM
Cc1nc(SC(C)C(=O)Nc2ccccc2Cl)cc(-c2ccccc2)n1 (stereo unspecified)	none (no result: WRN helicase inh)
COc1ccc(NC(=S)NC(NC(=O)c2ccccc2Cl)C(Cl)(Cl)Cl)c([N+](=O)[O-])c1 (stereo unspecified)	POLB inh inconclusive
S=c1[nH]nc(-c2cc(-c3ccco3)[nH]n2)n1-c1cccc2ccccc12	Pol iota inh inconclusive, Pol eta inh inconclusive, POLB inh 25µM
O=C(N/N=C/c1ccc(Cl)c([N+](=O)[O-])c1)c1ccc2nc[nH]c2c1	FEN1 inh inconclusive, Pol eta inh inconclusive, POLB inh 40µM
Cc1cccc(N2CCN(C(=O)CCS(=O)(=O)c3ccc(Br)cc3)CC2C)c1 (stereo unspecified)	Pol iota inh 44.7µM, Pol eta inh inconclusive, POLK inh 89.1µM, WRN helicase inh inconclusive, POLB inh 25.1µM
O=C(NCC(c1cccnc1)N1CCc2ccccc21)c1ccc(Cl)cc1 (stereo unspecified)	none (no result: WRN helicase inh)
Cc1ccc(C)c(OCCn2ccnc2)c1	Pol iota inh 40µM, Pol eta inh 32µM, POLK inh 79µM, POLB inh 10µM
CCc1cc2cc(C(=O)Nc3ccc(F)cc3)sc2s1	Pol iota inh inconclusive, Pol eta inh inconclusive, POLB inh 56µM
O=C(O)c1cccc(-n2sc3ccccc3c2=O)c1	FEN1 inh 20µM, Pol iota inh inconclusive (no result: POLB inh)
CC(C)(C)C(c1nc2ccccc2[nH]1)n1c(-c2cccc(S(C)(=O)=O)c2)nc2ccccc21 (stereo unspecified)	none (no result: FEN1 inh, Pol iota inh, Pol eta inh, POLK inh, POLB inh)
CCCCn1c(NC(=O)CC)c(C#N)c2nc3ccccc3nc21	none
O=C(NC1CCCCC1)c1c[nH]c2ccc(S(=O)(=O)Nc3ccccc3F)cc2c1=O	Pol iota inh inconclusive, Pol eta inh inconclusive, POLB inh 25.1µM (no result: WRN helicase inh)
COc1ccc(OCC(=O)NCc2ccc3c(c2)CCN3C(=O)c2cccc(C)c2)cc1	none (no result: WRN helicase inh)
CCOC(=O)c1ccc(NC(=O)c2c(NCc3ccc(OC)c(OC)c3OC)sc3c2CCC(C)C3)cc1 (stereo unspecified)	none (no result: WRN helicase inh)
O=C1c2ccccc2C(=O)C1c1ccccn1	Pol eta inh inconclusive
COC(=O)c1ccc(Cn2nnc3sc4c(c3c2=O)CCCC4)cc1	POLB inh inconclusive (no result: Pol eta inh, WRN helicase inh)
CC(C)CCNC(=O)c1ccc2nc[nH]c2c1	none
